Only some compounds are listed: those with a hit (about 19% of all), similar ones and a draw of the others.
TDP1 cell noCPT = qHTS for Inhibitors of human tyrosyl-DNA phosphodiesterase 1 (TDP1): qHTS in cells in absence of CPT; DT40 Tdp1-/- hTDP1 cells, no CPT, ATP luminescence, 48 h; Potency, µM (titrated, usually from 46.2 µM), most hits filed as inhibitors; actives 15% (n = 420,000); further: nearly all actives have a fitted effect of over 55% in size
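Growth kinetics read by CellTiter-Glo luminescence after ≥48 hr at 37 °C. Cells: DT40 Tdp1-/- stably carrying human TDP1, 400 per well, compound exposure in the absence of CPT (DMSO vehicle).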
TDP1 cell CPT = growth inhibition of DT40 Tdp1-/-;hTDP1 cells with camptothecin (screen for TDP1 inhibitors); AID 686979; actives 12% (n = 420,000); chicken DT40 Tdp1-/-;hTDP1 cells + 20 nM CPT, ATP luminescence, 48 h; Potency, µM (top dose mostly 46.2 µM), most hits filed as inhibitors; further: nearly all actives have a fitted effect of over 55% in size
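Chicken DT40 Tdp1-/- cells stably complemented with human TDP1 were seeded at 400 cells/well in medium containing 20 nM camptothecin, exposed to pin-transferred compounds, and grown at 37 °C for at least 48 hr. Viability was read as ATP luminescence.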
IL1B secr inh = inflammasome signaling inhibition, IL-1 beta readout. THP-1 LPS/ATP IL-1B secretion, AlphaLISA, 16 h; stronger effect = lower value. activity change, % at 57.5 µM. actives 4.7% (n = 360,000). AID 743279; in the data active means activity change below about -50%; inconclusive means mostly about -30% to -49%
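THP-1 cells pretreated 1 hr with compounds (up to 57.5 uM final), then stimulated with LPS (250 ng/mL final) plus ATP (1.25 mM final); secreted IL-1B measured by AlphaLISA after 16 hr, decreased signal indicating inhibition.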
HT1080 IDH1KD tx = kills HT-1080 cells with IDH1 knockdown | HT-1080 IDH1 knockdown viability, ATP luminescence, 48 h | Potency, µM (highest dose often 46.1 µM), usual class: cytotoxic | actives 2% (n = 360,000)
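CellTiter-Glo luminescence after 48 h compound exposure at 37 degrees C of IDH1-knockdown HT-1080 cells in 5% FBS RPMI. %Activity scaled between DMSO wells and cell-free media wells, with curves fitted and assigned curve classes.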
HT1080-NT tox = kills 2HG-producing HT-1080-NT fibrosarcoma cells; HT-1080-NT fibrosarcoma viability, CellTiter-Glo ATP luminescence, 48 h; actives 1.6% (n = 360,000); Potency, µM (top dose mostly 46.1 µM), most hits filed as cytotoxic;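 further: NT is the 2HG producing partner of a matched IDH1 knockdown line; nearly all actives have a fitted effect of over 55% in size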
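HT-1080-NT fibrosarcoma cells (2HG-overproducing), 750 cells/well in RPMI with 5% FBS, dosed after 2 h and incubated 48 h at 37C. CellTiter-Glo luminescence normalized to DMSO and no-cell wells; concentration-response curves fitted and classed.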
A number is an active result; – = inactive; ? = inconclusive; · = no result given; ! = not active in a repeat. Unless noted, the call rests on the fitted dose curve; in most records, active means well fitted curve in the direction sought with a large enough effect; inconclusive means small, poorly fitted or top-dose-only effect, or another doubt; inactive means no such curve, though single readings can be large; an effect the other way counts as inactive or inconclusive.

SMILES | TDP1 cell noCPT | TDP1 cell CPT | IL1B secr inh | HT1080 IDH1KD tx | HT1080-NT tox
CN1CCN(C(c2ccc(C(F)(F)F)cc2)c2ccc3cccnc3c2O)CC1 (configuration not stated) | 8.2µM | 8.2µM | -85 | ? | –
O=C(O)CCCCCN1C(=O)/C(=C\c2cn(-c3ccccc3)nc2-c2cccs2)SC1=S | – | ? | – | – | –
S=C(Nc1ccc(Cl)cc1Cl)NC1CCN(Cc2ccccc2)CC1 | 16µM | 21µM | – | – | –
[O-]/[N+](=C/c1ccc(F)cc1)c1ccc(Cl)cc1 | 9.2µM | 16µM | – | – | –
COc1ccc(CCNC(=O)c2cnc3ccc(C)cn3c2=O)cc1OC | ? | 20.6µM | · | · | ·
CC1CC(C)CN(C(=O)C(C)N(C)CC(=O)Nc2ccc(Cl)cc2)C1 (configuration not stated) | 15µM | 16µM | – | – | –
Cc1ccc2oc(=O)c3cc(C(=O)N(Cc4ccccc4)C(C)C)sc3c2c1 | 21µM | 18µM | · | · | ·
CCc1ccc(CN(C)C(=O)c2cc(S(=O)(=O)N3CCN(CC)CC3)ccc2Cl)cc1 | 18.4µM | ? | -67.0 | – | –
O=C(/C=C/c1ccccc1)c1ccc2c(c1)OCCCCO2 | ? | – | -78 | – | –
CC(NC(=O)c1ccccc1NC(=O)CN1CCc2ccccc2C1)c1ccccc1 (configuration not stated) | ? | – | – | – | –
CCN1CCN(c2cc(C)c3cc(NC(=O)c4ccncc4)ccc3n2)CC1 | ? | ? | – | – | –
C(/CCc1ccccc1)=N\Nc1nc2ccccc2[nH]1 | 18µM | ? | – | ? | ?
Cc1c(C=O)c2ccccc2n1CCOc1ccccc1F | 10µM | 23µM | – | – | –
COc1cc(=O)n2c(c1C(=O)NCc1ccco1)CCN(Cc1ccc3nsnc3c1)CC2 | – | – | · | · | ·
COC(=O)N/N=C/c1cn(CCOc2cccc(OC)c2)c2ccccc12 | 20.6µM | ? | – | – | –
c1ccc(-c2csc3ncnc(NCc4ccccn4)c23)cc1 | 9.2µM | 12µM | – | – | –
COc1ccccc1CNC(=O)N/C=C/c1ccc(Cl)cc1 | – | – | – | – | –
COc1cc2nc(N(CCCN(C)C)C(=O)c3ccc(S(=O)(=O)N4CCc5ccccc54)cc3)sc2cc1OC | 16µM | ? | -101 | ? | ?
O=C(NCc1ccncc1)Nc1cccc(Cl)c1 | – | – | – | – | –
Cc1ccc(N2C(=O)c3cccc4c(Oc5ccccc5[N+](=O)[O-])ccc(c34)C2=O)c(C)c1 | 6.5µM | 10µM | – | – | –
N#Cc1ccc(-c2csc(NC(=O)c3cc(-c4cccs4)nc4ccccc34)n2)cc1 | ? | ? | ? | – | –
Cc1ccc(-n2nc3c(N4CCC(C(=O)NCc5ccccc5C)CC4)nnc(C)c3c2C)cc1 | ? | 13µM | -92 | 8.2µM | 7.3µM
CCC(=O)Nc1nnc(SCC(=O)Nc2ccc3c(c2)OCO3)s1 | ? | ? | – | – | –
COc1ccccc1CNC(=O)CSCc1cnn(-c2ccccc2)c1-n1cccc1 | 16.4µM | ? | – | – | –
COC(=O)c1sccc1NC(=O)CSc1ccccc1NS(=O)(=O)c1ccc(Br)cc1 | – | – | – | – | –
SMILES | TDP1 cell noCPT | TDP1 cell CPT | IL1B secr inh | HT1080 IDH1KD tx | HT1080-NT tox
Cc1ccc(N=Nc2ccc(C)cc2NC(=O)Nc2ccccc2F)cc1 | 20.6µM | ? | – | – | –
CCNC(=O)C1(C)CCN(C(=O)c2ccc(OC)cc2)C1 (configuration not stated) | – | – | – | – | –
Cc1cc(C)n2c(Br)c(CSc3nc4ccccc4s3)nc2n1 | 18.4µM | – | – | – | –
CC(=O)c1c(O)c(C)c(O)c2c1OC1=CC(=O)C(C(C)=O)C(=O)[C@@]12C (some centres not stated) | ? | 18µM! | – | – | –
Cc1ccc(S(=O)(=O)N2CCCC(C(=O)N(Cc3cccs3)C3CC3)C2)cc1 (configuration not stated) | 13µM | 13µM | – | – | –
COc1cc(-c2nc3ccc(C)cn3c2NCc2ccccc2)ccc1-c1cccc(Cl)c1 | ? | ? | – | – | ?
Cc1onc(-c2ccccc2)c1-c1csc(N/N=C/c2ccccc2Cl)n1 | ? | ? | – | – | –
COc1ccc(CNC(=O)c2sc(=O)n(Cc3cc(C(C)=O)ccc3OC)c2C)cc1 | 13µM | 23.1µM | – | – | –
COc1ccc(-c2nc3ccccn3c2NC2CCCCC2)cc1SC1CCCCC1 | 16µM | ? | -75 | ? | ?
O=C(NNc1ccccc1)c1ccccc1 | – | – | – | – | ?
CC1(C(=O)Nc2cccc(Oc3ccccc3)c2)CCN1C1Cc2ccccc2C1 (configuration not stated) | ? | ? | – | ? | ?
CNc1ncnc2c1ncn2[C@H]1C[C@H](O)[C@@H](CO)O1 | 7.3µM | ? | · | · | ·
O=C(C(O)c1ccccc1)N1CCN(S(=O)(=O)c2ccc(OC(F)(F)F)cc2)CC1 (configuration not stated) | – | – | – | – | –
Nc1nc2c(ncn2C2CC(O)C(CO)O2)c(=O)[nH]1 (configuration not stated) | 5.8µM | 10µM | · | · | ·
Cc1coc2cc3oc(=O)c(CCC(=O)NCCCn4ccnc4)c(C)c3cc12 | ? | ? | – | – | –
Cc1cc(N2Cc3ccccc3C2)ccc1C=O | ? | ? | – | ? | –
CCc1cccc(CC)c1N(COC)C(=O)Cn1cnc2ccccc21 | ? | ? | – | – | –
COc1ccc(N=Cc2cc(Cc3ccccc3Cl)cc([N+](=O)[O-])c2O)cc1OC | 26µM | ? | – | – | –
CCOC(=O)[C@H]1[C@H]2COc3cc(OC)ccc3[C@@H]2N2C(=O)CN(CC3CCCO3)C(=O)[C@@]12C (some centres not stated) | – | – | – | – | –
Cn1cc(C(=O)N/N=C/C2=C(N3CCOCC3)C(=C\c3ccccc3)/CC2)ccc1=O | ? | ? | – | – | –
Cc1cc(C)cc(NC(=O)C2CCCCN2S(=O)(=O)c2ccccc2)c1 (configuration not stated) | 13µM | 21µM | – | – | –
Cn1nc(C(=O)N2CCN(c3ccc(F)cc3)CC2)c2c1-c1ccccc1S(=O)(=O)C2 | – | – | ? | – | –
NC(=O)/C(=C\c1ccccc1)NC(=O)c1ccc(NC(=O)c2ccccc2)cc1 | – | – | – | – | –
Cn1cc(S(=O)(=O)c2ccccc2)c(=O)c2cc(F)c(N3CCN(c4ccc(F)cc4)CC3)cc21 | ? | – | · | · | ·

Screening data as filed in PubChem.
